The text below walks through data of ChEMBL document CHEMBL5724796, “Tm Shift (DSF) assay results for EUbOPEN Chemogenomics Library” (2024).

Common to all, as to conditions: Compound concentration 20.0 uM
Assay [1] addresses Tyrosine-protein kinase ABL1 (Homo sapiens) (UniProt P00519).
Assay [2] addresses Bromodomain-containing protein 4 (Homo sapiens) (UniProt O60885).
Assay [3] has as its target Cyclin-dependent kinase 2 (Homo sapiens) (UniProt P24941).
The target of assay [4] is Casein kinase I isoform delta (Homo sapiens) (UniProt P48730).
Sequence of Casein kinase I isoform delta (Homo sapiens) (P48730 whole entry, looked up, canonical isoform): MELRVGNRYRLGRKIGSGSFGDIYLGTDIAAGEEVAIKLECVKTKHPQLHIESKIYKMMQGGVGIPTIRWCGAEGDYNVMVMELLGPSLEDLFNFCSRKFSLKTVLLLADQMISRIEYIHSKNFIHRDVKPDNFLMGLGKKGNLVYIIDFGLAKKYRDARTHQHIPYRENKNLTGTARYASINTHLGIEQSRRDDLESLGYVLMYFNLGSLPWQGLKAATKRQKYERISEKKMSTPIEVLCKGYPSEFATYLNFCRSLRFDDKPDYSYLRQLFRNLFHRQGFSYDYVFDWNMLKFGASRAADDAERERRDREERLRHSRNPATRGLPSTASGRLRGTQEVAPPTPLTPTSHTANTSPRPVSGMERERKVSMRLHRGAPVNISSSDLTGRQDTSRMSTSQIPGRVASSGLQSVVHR
Assay [5] deals with Glycogen synthase kinase-3 beta (Homo sapiens) (UniProt P49841).
Sequence of Glycogen synthase kinase-3 beta (Homo sapiens) (P49841 whole entry, looked up): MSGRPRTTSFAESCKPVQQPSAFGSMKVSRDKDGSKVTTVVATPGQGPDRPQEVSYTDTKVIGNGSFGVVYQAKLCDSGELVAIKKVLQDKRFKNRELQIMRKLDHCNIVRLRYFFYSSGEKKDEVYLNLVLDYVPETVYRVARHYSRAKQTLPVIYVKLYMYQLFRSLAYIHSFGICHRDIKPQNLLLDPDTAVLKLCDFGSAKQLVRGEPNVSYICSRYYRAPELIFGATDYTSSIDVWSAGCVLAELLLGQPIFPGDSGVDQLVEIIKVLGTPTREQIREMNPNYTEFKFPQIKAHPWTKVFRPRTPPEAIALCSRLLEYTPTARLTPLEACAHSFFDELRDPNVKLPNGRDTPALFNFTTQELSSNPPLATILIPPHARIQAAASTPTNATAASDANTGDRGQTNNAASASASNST
The target of assay [6] is Mitogen-activated protein kinase 1 (Homo sapiens) (UniProt P28482).
Sequence of Mitogen-activated protein kinase 1 (Homo sapiens) (P28482 whole entry): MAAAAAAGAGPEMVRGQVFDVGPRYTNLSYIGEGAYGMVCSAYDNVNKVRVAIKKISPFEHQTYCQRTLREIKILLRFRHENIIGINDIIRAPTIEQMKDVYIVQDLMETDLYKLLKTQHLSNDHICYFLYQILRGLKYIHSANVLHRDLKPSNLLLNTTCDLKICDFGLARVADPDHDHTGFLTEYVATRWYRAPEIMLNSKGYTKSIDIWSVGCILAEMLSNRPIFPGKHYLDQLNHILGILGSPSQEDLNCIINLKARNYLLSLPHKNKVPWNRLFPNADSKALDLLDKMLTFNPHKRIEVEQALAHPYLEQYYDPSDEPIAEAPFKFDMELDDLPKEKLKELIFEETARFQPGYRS
The target of assay [7] is T1, Aurora kinase A (Homo sapiens) (UniProt O14965).
T1 sequence (whole entry): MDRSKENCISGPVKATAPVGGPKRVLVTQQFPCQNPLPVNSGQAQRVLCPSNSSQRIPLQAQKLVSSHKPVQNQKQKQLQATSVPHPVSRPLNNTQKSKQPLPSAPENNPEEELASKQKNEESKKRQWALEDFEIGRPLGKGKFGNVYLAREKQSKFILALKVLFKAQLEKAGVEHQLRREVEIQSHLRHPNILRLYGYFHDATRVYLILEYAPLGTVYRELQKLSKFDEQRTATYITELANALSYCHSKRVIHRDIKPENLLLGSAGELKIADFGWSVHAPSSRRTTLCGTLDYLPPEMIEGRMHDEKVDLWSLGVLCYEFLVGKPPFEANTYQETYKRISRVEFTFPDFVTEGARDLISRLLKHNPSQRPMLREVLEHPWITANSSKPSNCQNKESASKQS

Assay [8] concerns the target T2, Transcription intermediary factor 1-alpha (Homo sapiens) (UniProt O15164).
T2 sequence (whole entry): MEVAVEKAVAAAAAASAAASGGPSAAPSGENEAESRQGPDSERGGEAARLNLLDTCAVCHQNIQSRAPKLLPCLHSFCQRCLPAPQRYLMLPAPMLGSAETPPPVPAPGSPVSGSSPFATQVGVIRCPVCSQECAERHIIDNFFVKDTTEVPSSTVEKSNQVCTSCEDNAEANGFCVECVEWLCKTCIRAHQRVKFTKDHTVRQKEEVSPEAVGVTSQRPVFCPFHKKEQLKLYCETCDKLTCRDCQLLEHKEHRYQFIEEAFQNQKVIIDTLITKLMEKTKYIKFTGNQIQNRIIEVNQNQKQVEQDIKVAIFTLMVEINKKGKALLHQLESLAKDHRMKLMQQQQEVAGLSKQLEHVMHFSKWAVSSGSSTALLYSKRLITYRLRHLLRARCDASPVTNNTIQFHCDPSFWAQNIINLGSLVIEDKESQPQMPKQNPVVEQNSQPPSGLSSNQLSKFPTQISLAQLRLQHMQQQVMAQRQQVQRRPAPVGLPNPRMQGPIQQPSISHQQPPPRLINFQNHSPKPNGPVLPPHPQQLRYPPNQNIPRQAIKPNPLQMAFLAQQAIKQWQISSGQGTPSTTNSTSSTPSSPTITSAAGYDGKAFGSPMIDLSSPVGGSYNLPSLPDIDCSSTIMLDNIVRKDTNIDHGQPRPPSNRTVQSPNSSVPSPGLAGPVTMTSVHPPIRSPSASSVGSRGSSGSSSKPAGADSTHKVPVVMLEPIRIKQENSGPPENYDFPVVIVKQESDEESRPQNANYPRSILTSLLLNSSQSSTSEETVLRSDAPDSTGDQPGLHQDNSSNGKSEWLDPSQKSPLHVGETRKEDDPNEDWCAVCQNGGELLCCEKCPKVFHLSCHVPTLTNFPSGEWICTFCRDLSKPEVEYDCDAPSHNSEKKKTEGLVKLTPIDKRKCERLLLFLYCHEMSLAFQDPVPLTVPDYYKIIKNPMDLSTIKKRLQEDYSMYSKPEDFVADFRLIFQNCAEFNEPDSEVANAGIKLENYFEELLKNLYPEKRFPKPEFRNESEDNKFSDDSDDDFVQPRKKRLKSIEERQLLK

Sequence of Tyrosine-protein kinase ABL1 (Homo sapiens) (P00519 whole entry): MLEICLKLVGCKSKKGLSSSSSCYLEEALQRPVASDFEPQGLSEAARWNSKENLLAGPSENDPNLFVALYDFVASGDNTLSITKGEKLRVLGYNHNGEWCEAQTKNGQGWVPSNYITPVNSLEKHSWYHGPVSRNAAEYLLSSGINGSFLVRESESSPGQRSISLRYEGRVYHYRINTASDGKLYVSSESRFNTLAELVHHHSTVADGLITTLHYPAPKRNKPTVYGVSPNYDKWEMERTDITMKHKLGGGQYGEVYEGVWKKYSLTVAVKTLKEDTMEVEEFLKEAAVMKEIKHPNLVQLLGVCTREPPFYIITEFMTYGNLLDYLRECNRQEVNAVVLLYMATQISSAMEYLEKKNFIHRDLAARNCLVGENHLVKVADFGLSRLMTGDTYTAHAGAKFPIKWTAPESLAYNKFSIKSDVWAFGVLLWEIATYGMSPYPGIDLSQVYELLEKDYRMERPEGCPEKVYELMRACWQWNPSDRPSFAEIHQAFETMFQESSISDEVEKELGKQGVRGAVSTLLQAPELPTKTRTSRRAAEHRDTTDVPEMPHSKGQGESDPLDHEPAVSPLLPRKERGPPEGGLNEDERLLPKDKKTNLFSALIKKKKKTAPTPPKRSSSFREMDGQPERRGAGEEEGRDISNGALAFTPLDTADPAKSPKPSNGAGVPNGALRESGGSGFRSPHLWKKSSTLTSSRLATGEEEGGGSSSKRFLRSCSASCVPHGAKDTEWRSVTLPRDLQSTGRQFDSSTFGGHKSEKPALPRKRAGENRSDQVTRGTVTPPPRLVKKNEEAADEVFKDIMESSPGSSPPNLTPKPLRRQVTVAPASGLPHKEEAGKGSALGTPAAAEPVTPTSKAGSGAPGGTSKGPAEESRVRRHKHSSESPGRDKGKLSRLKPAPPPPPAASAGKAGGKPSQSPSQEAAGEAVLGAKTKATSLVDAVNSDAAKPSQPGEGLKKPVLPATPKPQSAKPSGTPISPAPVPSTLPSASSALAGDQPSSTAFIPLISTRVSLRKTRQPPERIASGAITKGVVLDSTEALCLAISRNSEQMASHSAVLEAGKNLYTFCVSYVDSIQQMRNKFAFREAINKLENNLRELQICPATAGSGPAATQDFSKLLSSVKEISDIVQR

Turning to `O=C(Nc1c(Cl)cncc1Cl)c1ccc(OC(F)F)c(OCC2CC2)c1`, the ΔTm in assay [1] was 0.75 °C; in assay [2], -3.16 °C; in assay [3], 0.32 °C; in assay [4] it was -0.3 °C; in assay [5] it was 0.27 °C; in assay [6], 0.36 °C. Further, the values for the ΔTm in assay [7] and in assay [8] were -2.31 °C and 2.4 °C, respectively.

`Cc1nc(F)ccc1-c1cc(Cn2ccn(C)c2=N)cc(C(=O)NCc2ccc(Cl)c(Cl)c2)c1`: the ΔTm was 0.39 °C in assay [1]; -2.09 °C in assay [2]; -0.77 °C in assay [3]; 0.13 °C in assay [4]; -0.9 °C in assay [5]; -0.24 °C in assay [6]. In addition, the ΔTm in assay [7] was -0.34 °C; in assay [8], -1.96 °C.

Take `CS(=O)(=O)c1ccc(-c2nnc(C=Cc3nnc(-c4ccc(C#N)cc4)o3)n2-c2ccccc2Cl)nc1`: the ΔTm is 0.4 °C in assay [1]; -3.09 °C in assay [2]; 0.99 °C in assay [3]; -0.25 °C in assay [4]; -0.77 °C in assay [5]; -0.27 °C in assay [6]. The ΔTm in assay [7] is -1.63 °C; in assay [8] it was 0.34 °C.

Take `O=C1c2ccccc2C(=O)c2oc(-c3cccnc3)nc21`: the ΔTm was 0.81 °C in assay [1]; -2.99 °C in assay [2]; 0.36 °C in assay [3]; -0.59 °C in assay [4]; 0.34 °C in assay [5]; 0.32 °C in assay [6]. In addition, the ΔTm in assay [7] is -2.61 °C; in assay [8], -0.87 °C.

In the case of `O=C(CCl)Nc1ccc(S(=O)(=O)c2ccc(NC(=O)CCl)cc2)cc1`, the ΔTm in assay [1] was 1.36 °C; in assay [2] it was -1.5 °C; in assay [3] it was 0 °C; in assay [4], 0.55 °C; in assay [5], 0.48 °C; in assay [6], -1.61 °C. Moreover, the ΔTm in assay [7] is -0.12 °C; in assay [8], 0.36 °C.

Consider `C=C(C)[C@@H](CC=C(C)C)C[C@@]12C[C@@H](CC=C(C)C)C(C)(C)[C@@](CC=C(C)C)(C(=O)C(C(=O)c3ccc(O)c(O)c3)=C1O)C2=O`, for which the ΔTm in assay [1] is 0.52 °C; in assay [2] it was -5.01 °C; in assay [3], -3.75 °C; in assay [4], 0.51 °C; in assay [5], -0.68 °C; in assay [6], -6.65 °C. The ΔTm in assay [7] was 0.51 °C; in assay [8], -0.01 °C.

On to `CN(C)CCCN(CC[C@H](N)C(=O)O)C[C@H]1O[C@@H](n2cnc3c(N)ncnc32)[C@H](O)[C@@H]1O`, for which the shift in melting temperature (ΔTm) is 0.32 °C in assay [1]; -2.2 °C in assay [2]; -0.1 °C in assay [3]; 0.02 °C in assay [4]; -1.16 °C in assay [5]; 0.04 °C in assay [6]. Moreover, the ΔTm is -0.74 °C in assay [7] and -1.49 °C in assay [8].

As to `CC(=O)N[C@@H](Cc1ccc(O)cc1)C(=O)N[C@H](C(=O)N[C@@H](C)C(=O)N[C@H](C=O)CC(=O)O)C(C)C`, the ΔTm in assay [1] was 0.25 °C; in assay [2], -2.08 °C; in assay [3] it was 0.16 °C; in assay [4], 0.05 °C; in assay [5], -0.9 °C; in assay [6], -0.12 °C. Also, the results for the ΔTm in assay [7] and in assay [8] were -1.08 °C and -0.33 °C, respectively.

Consider `O=C1c2ccccc2C(=O)c2oc(-c3ccccc3)nc21`, for which the thermal shift (ΔTm) in assay [1] was 0.27 °C; in assay [2], -2.65 °C; in assay [3], 0.44 °C; in assay [4], -0.2 °C; in assay [5], 0.18 °C; in assay [6] it was -0.09 °C. In addition, the ΔTm is -2.45 °C in assay [7] and 1.13 °C in assay [8].

`CC1(C)Cn2nc(-c3ccc(F)cn3)c(-c3ccnc4[nH]ncc34)c2CO1`: the ΔTm in assay [1] is 2.43 °C; in assay [2] it was -1.54 °C; in assay [3], 0.09 °C; in assay [4], 9.16 °C; in assay [5], -1.21 °C; in assay [6], -0.48 °C. Further, the ΔTm was -0.55 °C in assay [7] and -1.54 °C in assay [8].

In the case of `O=C(c1cccc(-c2ccc(-c3cn(C(=O)N4CCCCC4c4ccccc4)nn3)cc2)c1)N1CCCCC1` (stereo not given), the ΔTm in assay [1] was 1.85 °C; in assay [2], 11.3 °C; in assay [3], 0.3 °C; in assay [4] it was 0.93 °C; in assay [5] it was -2.22 °C; in assay [6], 1.43 °C. For the same compound, the values for the ΔTm in assay [7] and in assay [8] were 4.6 °C and -0.32 °C, respectively.

With `CCCCCCCCCCCCC/C=C/[C@@H](O)[C@H](CO)NC(=O)CCl`, the ΔTm in assay [1] was 0.07 °C; in assay [2], -0.55 °C; in assay [3] it was -0.22 °C; in assay [4], 2.15 °C; in assay [5], -0.08 °C; in assay [6], 1.33 °C. In addition, the ΔTm was 0.17 °C in assay [7] and -0.39 °C in assay [8].

As for `CN(C(=O)CCCOc1ccc2[nH]c(=O)ccc2c1)C1CCCCC1`, the ΔTm was 0.63 °C in assay [1]; -1.68 °C in assay [2]; 0.09 °C in assay [3]; -0.15 °C in assay [4]; 0.07 °C in assay [5]; 0.58 °C in assay [6]. For the same compound, the results for the ΔTm in assay [7] and in assay [8] were -2.27 °C and -2.36 °C, respectively.

For the compound `O=c1[nH]c(N2CCC3(CC2)CN(CCO)c2cc(F)cc(F)c23)nc2c1CCCC2`, the ΔTm was 0.43 °C in assay [1]; -3.2 °C in assay [2]; 0.1 °C in assay [3]; -0.13 °C in assay [4]; -1.32 °C in assay [5]; 0.22 °C in assay [6]. Besides, the ΔTm in assay [7] was -0.79 °C; in assay [8], -1.21 °C.

Turning to `Cc1cc(OCCCNCC(C)(C)C(N)=O)ccc1Cc1c(O[C@@H]2O[C@H](CO)[C@@H](O)[C@H](O)[C@H]2O)n[nH]c1C(C)C`, the ΔTm in assay [1] was 0.7 °C; in assay [2], -2.92 °C; in assay [3], 0.08 °C; in assay [4], -0.08 °C; in assay [5], -0.66 °C; in assay [6] it was 0.38 °C. The ΔTm in assay [7] is -2.36 °C; in assay [8], 0.9 °C.

In general, ΔTm refers to the change in melting temperature against a reference sample.
